Assay [1] in a line: NCI Yeast Anticancer Drug Screen. Data for the rad50 strain (AID 155).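 Note: 0% = growth of vehicle-only cultures of the same strain.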 The conditions noted are these: S. cerevisiae rad50 strain growth inhibition, stronger effect = higher value; at 50.0 µM unless noted. Summed up:
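Relative growth inhibition (compound vs vehicle) was measured in yeast with a defined repair-gene alteration.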

A short description of assay [2]: NCI Yeast Anticancer Drug Screen. Data for the mec2-1 strain (AID 157). The conditions noted are these: S. cerevisiae mec2-1 strain, stronger effect = higher value; at 50.0 µM unless noted. Summed up:
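Using mec2-1 yeast: add compound, measure growth, express inhibition versus vehicle-treated cultures.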

Assay [3] in a line: NCI Yeast Anticancer Drug Screen. Data for the sgs1 mgt1 strain (AID 161).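 Note: 0% = growth of cultures given vehicle only.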 The following applies: S. cerevisiae sgs1 mgt1 strain, stronger effect = higher value; at 50.0 µM unless noted. In a few lines:
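Compounds are added to genetically altered yeast, and growth is compared with cultures given vehicle alone to give percent inhibition.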

Assay [4] can be described thus: NCI Yeast Anticancer Drug Screen. Data for the cln2 rad14 strain (AID 165).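 Note: 0% = growth equal to vehicle treated cultures.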 The following applies: S. cerevisiae cln2 rad14 strain, stronger effect = higher value; at 50.0 µM unless noted. Summed up: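 Yeast strain cln2 rad14, bearing defects in cell cycle control and DNA repair, serves as the test system; values reflect growth inhibition compared with vehicle.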
Assay [5] is described as follows: NCI Yeast Anticancer Drug Screen. Data for the bub3 strain (AID 167). The following applies: S. cerevisiae bub3 mutant strain, stronger effect = higher value; at 50.0 µM unless noted. Summed up:
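Screening used yeast with an engineered genetic alteration affecting cell cycle control. Compound-exposed cultures were compared with vehicle cultures, and reduced growth was taken as inhibition.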

The nature of assay [6]: NCI Yeast Anticancer Drug Screen. Data for the mlh1 rad18 strain (AID 175). The following applies: S. cerevisiae mlh1 rad18 strain growth inhibition, stronger effect = higher value; at 50.0 µM unless noted. In a few lines: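 Steps: expose repair-defective yeast to compound; measure growth; express inhibition against vehicle-treated controls.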

About 79,000 compounds went through this panel and 15% of them were active in at least one assay; those are over-represented in the sample as a whole. Unmarked numbers belong to inactive results. The source made the active and inactive calls. Cut-off read from the data, not from the text of the source: active = growth inhibition above about 70%; inactive = the rest.

For the compound `Cc1c2ccccc2nc(CS(C)(=O)=O)[n+]1[O-]`, the growth inhibition in assay [1] was -16.9%; in assay [2] it was -1.8%; in assay [3] it was -4.75%; in assay [4], -51.6%; in assay [5], -16.7%; in assay [6] it was -5.5%.
As for `CC1Nc2ccccc2C1C` (stereo unspecified), the growth inhibition in assay [1] was -35.2%; in assay [2] it was -49%; in assay [3], -62.1%; in assay [4] it was 7.05%; in assay [5] it was -59.6%; in assay [6], -12.5%.
For `OC12c3ccccc3C1CCCCCCCCCC21OCCCO1` (stereo unspecified), the growth inhibition in assay [1] was -2.65%; in assay [2], -19.8%; in assay [3] it was -42.6%; in assay [4], 6.4%; in assay [5] it was -30.4%; in assay [6], -23.6%.
As to `CN(C)C1=NS(=O)(=O)c2ccccc21`, the growth inhibition in assay [1] is -0.75%; in assay [2], 1%; in assay [3] it was -7.25%; in assay [4] it was -40.3%; in assay [5], 6.35%; in assay [6] it was 2.9%.
Consider `COc1ccc(/C=N/N2CN(C(C)C(=O)O)B(NCCC(C)C)N=C2N)cc1OC` (stereo unspecified), for which the growth inhibition was -0.5% in assay [1]; -10.3% in assay [2]; 20.9% in assay [3]; 6.3% in assay [4]; 29.2% in assay [5]; -4.1% in assay [6].
For `CCOC(=O)c1[nH]c(C)c(C#N)c1C`, the growth inhibition in assay [1] is -34.4%; in assay [2] it was -26.6%; in assay [3], -12.7%; in assay [4], -34.6%; in assay [5], -20.8%; in assay [6] it was -19.1%.
Take `CN(C)c1ccc(/C=C2\C[N+](C)(C)C/C(=C\c3ccc(N(C)C)cc3)C2=O)cc1`: the growth inhibition in assay [1] was 6.9%; in assay [2], 3.4%; in assay [3], 9.35%; in assay [4], -2.55%; in assay [5], -3.45%; in assay [6] it was 32.8%.
`CC(C)=CCNc1ncnc2c1ncn2CCC(=O)O`: the growth inhibition in assay [1] is -23.9%; in assay [2] it was -4.6%; in assay [3], -57%; in assay [4] it was -4.45%; in assay [5], -9.85%; in assay [6], -28.9%.
Turning to `Cc1cccc(/C=N/NC(=S)NC(C)(C)C)n1`, the growth inhibition in assay [1] was -17.4%; in assay [2], -32.4%; in assay [3] it was -4.45%; in assay [4] it was 0.1%; in assay [5] it was 15.8%; in assay [6], -27.1%.
In the case of `CCc1cccc(CC)c1NC(=O)OCCN(CC)CC`, the growth inhibition in assay [1] was -3.8%; in assay [2], -16.9%; in assay [3] it was 10.4%; in assay [4], 16.8%; in assay [5], 11.6%; in assay [6], 4.15%.
Regarding `COc1c2c(cc3c1C(=O)c1c(O)cccc1C3=O)CC(O)CC2` (stereo unspecified), the growth inhibition is -14.7% in assay [1]; -33.2% in assay [2]; -13.4% in assay [3]; -10.5% in assay [4]; 2.8% in assay [5]; -22.9% in assay [6].
Consider `CCN(CC)CCOc1cccc(NC(=O)CN(CC)CC)c1`, for which the growth inhibition in assay [1] is -8.2%; in assay [2] it was -25.8%; in assay [3] it was 15.3%; in assay [4] it was 1.4%; in assay [5], 17%; in assay [6], 1.65%.
`CCNc1cccc(C)c1`: the growth inhibition was 28.9% in assay [1]; -10.7% in assay [2]; -16.2% in assay [3]; -33.8% in assay [4]; 12.8% in assay [5]; 23.1% in assay [6].
For `CCN(CCOC)C(C)=O`, the growth inhibition in assay [1] is 2.15%; in assay [2] it was 2.25%; in assay [3], 17.6%; in assay [4], -1.75%; in assay [5], -0.45%; in assay [6] it was -3.05%.
As for `C1COC2SC3=C(SC(=C4SC5=C(SCCS5)S4)S3)SC2O1` (stereo unspecified), the growth inhibition is 3.05% in assay [1]; -2.05% in assay [2]; 19.2% in assay [3]; -5.6% in assay [4]; 8.85% in assay [5]; 6.9% in assay [6].
`N#C/C(=C\C1CCCCC1Cl)C1CCC([N+](=O)[O-])CC1` (stereo unspecified): the growth inhibition in assay [1] was 12.6%; in assay [2], 5.15%; in assay [3], 17.2%; in assay [4], -8.35%; in assay [5], 32.8%; in assay [6], 18.1%.
For the compound `CC1CCC(c2cc(-c3ccccc3)n(-c3ccccc3)n2)CC1` (stereo unspecified), the growth inhibition was -6.25% in assay [1]; 6.05% in assay [2]; -2.35% in assay [3]; -26.4% in assay [4]; -17.4% in assay [5]; -6.15% in assay [6].
As for `C[C@H](CCC1=NCCN1)[C@H]1CC[C@H]2[C@@H]3CC[C@@H]4C[C@H](O)CC[C@]4(C)[C@H]3CC[C@]12C`, the growth inhibition is 91.6% (active) in assay [1]; 92.8% (active) in assay [2]; 91.2% (active) in assay [3]; 91.6% (active) in assay [4]; 91.1% (active) in assay [5]; 91% (active) in assay [6].
Turning to `CC(=O)OC1CC2C3CCc4cc(O)ccc4C3CCC2(C)C1` (stereo unspecified), the growth inhibition in assay [1] was 22.4%; in assay [2] it was -15.8%; in assay [3], -8%; in assay [4], 6.7%; in assay [5], -0.05%; in assay [6] it was 3.2%.
For the compound `CSC(SC)c1cc(C)no1`, the growth inhibition was -11.3% in assay [1]; 12.2% in assay [2]; -7.45% in assay [3]; 34.6% in assay [4]; -10.2% in assay [5]; -9.15% in assay [6].
As for `O=C1N(C2CCCCC2)C(/C=C/c2ccccc2)C1(c1ccccc1)c1ccccc1` (stereo unspecified), the growth inhibition was 22.4% in assay [1]; 0.25% in assay [2]; 3.65% in assay [3]; 19.6% in assay [4]; -6.05% in assay [5]; 4.7% in assay [6].

The values above are taken from PubChem BioAssay (NCI).
